B2AR arrestin – agonists driving beta-arrestin recruitment to human beta2-adrenergic receptor; Potency, µM (highest dose often 46.1 µM), most hits filed as activators; 0.02% of 330,000 active; beta-arrestin recruitment to beta2AR, cell-based reporter; active = well fitted activation curve with a large enough effect; inconclusive = small, poorly fitted or top-dose-only effect; also: nearly all actives have a fitted effect of over 65% in size
D3 antag – antagonists of human D3 dopamine receptor | max response, negative = inhibition, % | D3R cells, DiscoveRx beta-arrestin luminescence, antagonist mode; hits give low values | 2.5% of 360,000 active; in the data active = max response below about -50%; inconclusive = no clear call, values can overlap the other calls
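Cells expressing the human receptor were seeded at 1500 cells/well, incubated overnight at 37 degrees C in 5% CO2, then exposed to library compounds with dopamine controls for 90 minutes at 37 degrees C before luminescent detection.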
D3 ag – agonists of human D3 dopamine receptor. max activation, %. D3R DiscoveRx beta-arrestin cells, luminescence, 90 min. 0.58% of 410,000 active. AID 652048; in the data active = max activation above about 30%
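Agonist mode: compounds and dopamine controls were applied to plated cells for 90 min at 37 degrees C after an overnight attachment at 1500 cells/well. Luminescent read-out followed 30 - 60 minutes at room temperature with DiscoveRx detection reagent.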
TSHR antagonist – antagonists of human thyroid stimulating hormone receptor; TSHR-expressing cells, TSH-stimulated cAMP HTRF, 2 h; hits give low values; AID 504810; 0.2% of 330,000 active; P16473; activity change, negative = inhibition, % at 11.5 µM;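 active = activity change below a set negative limit, meaning inhibition stronger than a set level, cut at about -70% in these data; inconclusive = activity change between two set negative limits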
Target sequence (P16473 whole entry, looked up): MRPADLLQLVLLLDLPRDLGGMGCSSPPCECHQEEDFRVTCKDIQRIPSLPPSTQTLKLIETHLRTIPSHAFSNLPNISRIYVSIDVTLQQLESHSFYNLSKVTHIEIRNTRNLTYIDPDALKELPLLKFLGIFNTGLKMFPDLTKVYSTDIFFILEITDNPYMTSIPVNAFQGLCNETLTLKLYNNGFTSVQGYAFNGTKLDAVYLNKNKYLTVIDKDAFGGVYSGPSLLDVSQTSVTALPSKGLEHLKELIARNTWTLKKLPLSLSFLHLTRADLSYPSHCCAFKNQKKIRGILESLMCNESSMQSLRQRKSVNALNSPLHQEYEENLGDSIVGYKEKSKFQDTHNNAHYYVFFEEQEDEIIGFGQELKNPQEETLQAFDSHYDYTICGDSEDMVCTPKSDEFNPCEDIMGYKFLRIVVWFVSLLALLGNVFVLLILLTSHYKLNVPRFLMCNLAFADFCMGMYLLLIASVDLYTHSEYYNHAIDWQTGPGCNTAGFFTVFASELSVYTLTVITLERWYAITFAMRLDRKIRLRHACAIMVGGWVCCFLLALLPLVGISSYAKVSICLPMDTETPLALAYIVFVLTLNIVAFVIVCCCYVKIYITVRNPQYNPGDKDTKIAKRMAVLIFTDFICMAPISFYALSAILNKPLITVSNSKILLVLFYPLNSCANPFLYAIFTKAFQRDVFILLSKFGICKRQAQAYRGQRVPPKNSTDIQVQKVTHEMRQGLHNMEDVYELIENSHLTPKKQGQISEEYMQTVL
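Read-out is FRET at 665 nm (cryptate excitation 337 nm) from a cryptate-tagged anti-cAMP antibody, competed by cell cAMP against cAMP-d2. Compounds are tested on freshly harvested TSHR cells challenged with 4nM TSH (EC80) for 2 hours at 37 deg C.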
A number is an active result. Only some compounds are listed: those with a hit (about 2.9% of all), similar ones and a draw of the others.

How did COC(=O)N/N=C/c1cccnc1 do in these assays?
B2AR arrestin: inactive; D3 antag: inactive; D3 ag: inactive; TSHR antagonist: inactive

Results for N#Cc1nc(-c2ccc(COc3ccc(Cl)cc3)o2)oc1N1CCCCC1 ?
D3 ag: inactive

How did Cc1ccccc1CNC(=O)C1CCCN(c2nnc(-n3c(C)ccc3C)s2)C1 (stereo not given) do in these assays?
D3 ag: inactive

How did COc1ccc(Cl)c(-c2cc(C(=O)Nc3ccccc3)[nH]n2)c1 do in these assays?
D3 antag: inactive; D3 ag: inactive

Results for CCCNC(=O)c1ccc2snnc2c1 ?
B2AR arrestin: inactive; D3 antag: inactive; D3 ag: inactive; TSHR antagonist: inactive

What do the screens show for `O=C(Nc1ccccc1C(=O)NCCCN1CCOCC1)c1ccc(Cl)cc1`?
B2AR arrestin: inactive; D3 antag: -54.0; D3 ag: inactive; TSHR antagonist: inactive

What do the screens show for `Cc1ccc(OCc2nn3c(-c4n[nH]c5c4CCC5)nnc3s2)cc1`?
B2AR arrestin: inactive; TSHR antagonist: inactive

What do the screens show for `CCc1ccc(NC(=O)CCNS(=O)(=O)c2cccc3nonc23)cc1`?
B2AR arrestin: inactive; D3 antag: -63.3; D3 ag: inactive; TSHR antagonist: inactive

Results for Fc1ccc(CN2CCSCC2)cc1Br ?
B2AR arrestin: inactive; D3 antag: -61.3; D3 ag: inactive; TSHR antagonist: inactive

How did Oc1ccc(Cl)cc1C=Nc1ccccc1Br do in these assays?
B2AR arrestin: inactive; D3 antag: inactive; D3 ag: inactive; TSHR antagonist: inactive

How did CCCn1c(=N)c(C(=O)NCc2cccnc2)cc2c(=O)n3cc(C)ccc3nc21 do in these assays?
D3 ag: inactive

What do the screens show for `O=C(CCn1c(=O)c2cccn2c2ccccc21)Nc1ccc(F)cc1`?
B2AR arrestin: inactive; D3 antag: -65; D3 ag: inactive; TSHR antagonist: inactive

What do the screens show for `COc1cc2c(-c3ccc(O)cc3)nc3c(c(C)nn3-c3ccccc3)c2cc1OC`?
B2AR arrestin: inactive; D3 antag: inactive; D3 ag: 79.7; TSHR antagonist: inactive

What do the screens show for `COC(=O)[C@]12CCCCC=C1N(Cc1ccc3c(c1)OCO3)C(=O)[C@H](CC(=O)N1CCCCC1)C2`?
D3 antag: inactive; D3 ag: inactive

What do the screens show for `O=C(/C=C/c1ccccc1)/C=C/c1ccccc1`?
B2AR arrestin: inconclusive; D3 antag: -58.2; D3 ag: inactive; TSHR antagonist: inactive

What do the screens show for `O=C(CN1C(=O)COc2ccccc21)NCCCN1CCN(c2ccccc2F)CC1`?
B2AR arrestin: inactive; D3 antag: -91; D3 ag: inactive; TSHR antagonist: inactive

What do the screens show for `O=C(NCc1ccccc1)C1Cc2c(-c3cccc(F)c3)ccnc2O1` (stereo not given)?
D3 antag: -50.2; D3 ag: inactive

How did O=C(CSc1cn(CC(=O)N2CCCC2)c2ccccc12)Nc1cc(C(F)(F)F)ccc1Cl do in these assays?
D3 ag: inactive

How did CC(C)c1ccc(-c2nnn(CCC#N)n2)cc1 do in these assays?
B2AR arrestin: inactive; D3 antag: inactive; D3 ag: inactive; TSHR antagonist: inactive

Results for COc1cccc(N2CCN(Cc3cccnc3)CC2)c1 ?
B2AR arrestin: inactive; D3 antag: inconclusive; D3 ag: inactive; TSHR antagonist: inactive

What do the screens show for `COc1cccc(NC(=O)c2cc(CN3CCOCC3)on2)c1`?
D3 ag: inactive

Results for COc1cccc(OCCNc2cc(N3CCCCC3)ccc2[N+](=O)[O-])c1 ?
B2AR arrestin: inactive; D3 antag: inactive; D3 ag: inactive; TSHR antagonist: inactive

Results for CCOC(=O)c1sc(NC(=O)c2cc(CC)on2)c(C(=O)OCC)c1C ?
D3 ag: inactive

What do the screens show for `CC(C)NS(=O)(=O)c1ccc(NC(=O)C(C)Oc2ccc(C(=O)c3ccccc3)cc2)cc1` (stereo not given)?
B2AR arrestin: inconclusive; D3 antag: -54.3; D3 ag: inactive; TSHR antagonist: inactive

Results for CCOc1ccc(OCC)c(NS(=O)(=O)c2c(C(=O)N3CCC(C)CC3)c(C)n(C)c2C)c1 ?
D3 ag: inactive

How did COC(=O)c1ccc(NC(=O)CN2CCN(c3ccccc3C)CC2)cc1 do in these assays?
B2AR arrestin: inactive; D3 antag: -77.0; D3 ag: inactive; TSHR antagonist: inactive

Results for CCN(CC)S(=O)(=O)c1ccc2nc(NC(=O)c3cccs3)sc2c1 ?
B2AR arrestin: inactive; D3 antag: -56; D3 ag: inactive; TSHR antagonist: inactive

How did c1cc(CN2CCCCC2)cc(OCCCNc2nc3ccccc3s2)c1 do in these assays?
D3 antag: -75.0; D3 ag: inactive; TSHR antagonist: inactive

How did COc1ccccc1N1CCN(CC(O)COCCOc2ccc(Br)cc2)CC1 (stereo not given) do in these assays?
B2AR arrestin: inactive; D3 antag: -86.4; D3 ag: inactive; TSHR antagonist: inactive

What do the screens show for `Cc1ccccc1NC(=S)NC(=O)c1cc(-c2ccccc2)nc2ccccc12`?
B2AR arrestin: inactive; D3 antag: inactive; D3 ag: inactive; TSHR antagonist: inactive

What do the screens show for `CC[C@H](C)[C@@H](CO)NC(=O)[C@H]1O[C@@H](n2ccc(=O)[nH]c2=O)[C@H](O)[C@@H]1O`?
D3 antag: -105.2; D3 ag: inactive

Results for Cc1ccc(S(=O)(=O)Cc2ccc(C(=O)N3CCN(c4cc(C)ccc4C)CC3)o2)cc1 ?
B2AR arrestin: inactive; D3 antag: inactive; D3 ag: inactive; TSHR antagonist: inactive

How did Cc1ccccc1NC(=O)CC1SC(=O)N(c2ccccc2)C1=O (stereo not given) do in these assays?
B2AR arrestin: inactive; D3 antag: -91.9; D3 ag: inactive; TSHR antagonist: inactive

What do the screens show for `O=C(NCCc1ccccc1)C1CCN(S(=O)(=O)N2CCCCC2)CC1`?
B2AR arrestin: inactive; D3 antag: inactive; D3 ag: inactive; TSHR antagonist: inactive

Results for CCC(=O)Oc1ccc(C2Nc3ccccc3-c3nnc(SC)nc3O2)cc1 (stereo not given) ?
D3 ag: inactive

How did CCOc1ccc(Nc2ccc([N+](=O)[O-])c3nonc23)cc1 do in these assays?
B2AR arrestin: inactive; D3 antag: -67; D3 ag: inactive; TSHR antagonist: inactive

How did CCCNC(=S)NC1CC2CCCC(C1)N2Cc1ccc(F)cc1 (stereo not given) do in these assays?
B2AR arrestin: inactive; D3 antag: -101; D3 ag: inactive; TSHR antagonist: inactive

How did COc1ccccc1NC(=O)C(Cc1ccccc1)NS(=O)(=O)c1ccc2c(c1)c(=O)n(C)c(=O)n2C (stereo not given) do in these assays?
D3 ag: inactive

Results for Cc1ccc(S(=O)(=O)N(C)C)cc1NC(=O)C(C)N(C)CCOc1ccc(Cl)cc1 (stereo not given) ?
B2AR arrestin: inactive; D3 antag: inactive; D3 ag: inactive; TSHR antagonist: inactive

Results for CC1(C)CC(=O)c2c(O)cc(OCC(=O)Nc3ccc(CCO)cc3)cc2O1 ?
B2AR arrestin: inactive; D3 antag: inactive; D3 ag: 34.0; TSHR antagonist: inactive

How did Oc1ccc(Cl)cc1CNc1ccc(Br)cn1 do in these assays?
B2AR arrestin: inactive; D3 antag: inactive; D3 ag: inactive; TSHR antagonist: inactive

Source: PubChem BioAssay
